Assay outcomes from PubChem.
Plk1 PBD FP: blocks phosphopeptide binding to human Plk1 polo box domain; Plk1 PBD phosphopeptide binding, fluorescence polarization; inhibition, %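 (tested at about 20 µM)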; 0.13% of 97,000 active; P53350; in the data active means inhibition above about 34%, passing the limit was not always enough
Target sequence (P53350 whole entry, looked up, the tested form may be a part): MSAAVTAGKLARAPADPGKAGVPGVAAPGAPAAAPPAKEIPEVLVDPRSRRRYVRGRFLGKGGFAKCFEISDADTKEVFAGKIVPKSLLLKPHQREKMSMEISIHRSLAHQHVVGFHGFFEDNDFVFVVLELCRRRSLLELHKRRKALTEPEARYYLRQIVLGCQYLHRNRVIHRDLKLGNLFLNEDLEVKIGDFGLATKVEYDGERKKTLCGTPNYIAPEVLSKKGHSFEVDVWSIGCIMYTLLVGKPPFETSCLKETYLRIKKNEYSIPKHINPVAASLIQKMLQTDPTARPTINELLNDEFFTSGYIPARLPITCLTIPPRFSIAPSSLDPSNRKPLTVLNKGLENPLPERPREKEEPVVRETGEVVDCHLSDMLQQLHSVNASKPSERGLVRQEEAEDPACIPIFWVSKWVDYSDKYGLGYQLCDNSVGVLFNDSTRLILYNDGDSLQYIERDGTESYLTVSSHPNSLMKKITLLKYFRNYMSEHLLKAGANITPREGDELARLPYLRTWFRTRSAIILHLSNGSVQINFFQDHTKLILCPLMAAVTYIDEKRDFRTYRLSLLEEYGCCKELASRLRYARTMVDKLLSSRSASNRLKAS
Pyk2 oligo antag: Pyk2 (human) oligomerization antagonism; Q14289; Q293 cells, Pyk2 FERM NanoBiT luminescence; stronger effect = lower value; z-score (the deposit names both 25 µM and 10 µM); 0.83% of 99,000 active; AID 1347419;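 active means Z-score of -3 or lower, scaled per plate to the spread of control and sample wells; inactive means z-score above -3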;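 further: negative z-score means lost luminescence so less FERM oligomerization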
NFkB transloc inh: blocks IL-1B driven NFkB nuclear translocation in HUVEC cells; 0.43% of 94,000 active; HUVEC IL-1B NFkB p65 nuclear translocation imaging; AID 796; inhibition, % at 2 µM;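 active means inhibition above about 30% together with a positive call from visual inspection of the well image, limit read from the data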;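 further: nuclear over cytoplasmic p65 intensity ratio measured by imaging; 0% = IL-1B stimulated DMSO wells and 100% = unstimulated DMSO wells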
PLK1 inh: inhibitors of human PLK1 kinase | P53350 | recombinant PLK1 kinase, TR-FRET peptide phosphorylation | inhibition, % at 10 µM | 0.53% of 97,000 active;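 active means inhibition of 50% or more in the single-concentration screen; inactive means inhibition below 50%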;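 further: 0% = DMSO max control and 100% = H-89 dihydrochloride min control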
NFkB transloc pot: enhances IL-1B driven NFkB nuclear translocation; HUVEC IL-1B NFkB p65 nuclear translocation imaging; activation, % at 2 µM; 0.3% of 94,000 active;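 active means activation above 40%, about the mean plus 3 SD, also judged a hit on visual image review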;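 further: percent activation is computed from the nuclear over cytoplasmic p65 intensity ratio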
HUVEC tox IL1B: HUVEC cytotoxicity counter-screen, IL-1B stimulated; HUVEC cell count loss, Hoechst imaging; cell count reduction, % at 2 µM; 0.41% of 94,000 active; AID 845;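 active means cell count reduction more than 3 SD above the screen-wide mean, cut at about 70% in these data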;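 further: normalized per plate to untreated control cells as the no-loss baseline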
* = called active by the depositor; . = no result given. This is a sample that favours compounds with a hit; in the whole collection about 2.2% have one here.

SMILES	Plk1 PBD FP	Pyk2 oligo antag	NFkB transloc inh	PLK1 inh	NFkB transloc pot	HUVEC tox IL1B
Nc1nc(-c2ccco2)c(-c2ccco2)s1	-3	0.06	-11	-7	11	13
CCCCn1c(CN(Cc2ccccc2)Cc2ccccc2)nc2c1c(=O)n(C)c(=O)n2C	30	0.25	-20	-4	20	-13
CC(C)Cn1c(SCC(=O)NC(=O)NC2CCCC2)nc2ccccc21	16	-3.4*	-22	1	22	-2
COc1ccc(-c2nc(CS(=O)CC(=O)NCc3ccc4c(c3)OCO4)c(C)o2)cc1 (configuration not stated)	3	.	-26	-11	26	4
COc1cc(OC)cc(C(C(=O)NC2CCCCC2)N(C(=O)c2ccno2)c2ccccc2)c1 (configuration not stated)	4	-3.6*	6	-8	-6	-6
O=C(c1sc2ccccc2c1Cl)N(Cc1ccccc1)C1CCS(=O)(=O)C1 (configuration not stated)	3	-2.5	66*	-6	-66	10
O=C(c1ccco1)N1CCN=C1SCc1cccnc1	16	1.9	12	-9	-12	10
Cc1ccc2c(c1)N(C(=O)c1ccco1)C(C)(C)c1ssc(=S)c1-2	19	-0.95	-20	-6	20	-12
O=C(NCCc1ccccc1F)C1CCCN1S(=O)(=O)c1ccc2ccccc2c1 (configuration not stated)	-17	-0.7	16	-10	-16	-10
CCCNC(=O)c1ccccc1NC(=O)c1ccccc1N(C)S(=O)(=O)c1ccc(C)cc1	7	0.15	.	-14	.	.
N#Cc1c(N)c(C#N)c(-c2ccc3c(c2)OCO3)c2c1CCCC2	.	-2.6	.	.	.	.
Cc1ccc(Oc2nccc(-c3ccc(Cl)cc3)n2)cc1	1	1.1	1	-7	-1	10
CCc1ccc(Nc2ncccc2C#N)cc1	-2	1.8	-84	-12	85*	-4
Cc1cccc(-c2cc3nc4c(c(N5CCCC(O)C5)n3n2)CCC4)c1 (configuration not stated)	23	0.81	-24	-2	24	-20
COc1ccc(C(c2nnnn2C2CCCC2)N2CCC(C)CC2)cc1 (configuration not stated)	5	-1.4	6	-13	-7	2
COc1ccc(CC(=O)Nc2oc(-c3ccccc3)c(-c3ccccc3)c2C#N)cc1OC	-29	-3.3*	-6	-16	6	-13
COc1ccc(S(=O)(=O)N2CCCC2C(=O)Nc2ccc(C)cc2)cc1 (configuration not stated)	7	-0.27	-3	1	3	24
Cc1nnc(SCc2ccccc2C#N)n1-c1ccccc1	17	-0.7	-24	-13	24	82*
COc1cccc(C2Nc3cc(Cl)c(S(N)(=O)=O)cc3S(=O)(=O)N2)c1 (configuration not stated)	-34	0.5	-25	-10	25	5
Cc1ccc(C2(c3ccc(C)cc3)CC2C(=O)Nc2ccc([N+](=O)[O-])cc2O)cc1 (configuration not stated)	-5	-3.4*	.	-11	.	.
Cc1oc2c(c1C(=O)c1ccc(Cl)cc1)C(=O)C(=O)c1ccccc1-2	26	-3.6*	9	-10	-9	-26
Cc1ccc2[nH]c3c(=O)n(Cc4ccncc4)cnc3c2c1	-16	-0.56	0	-6	1	-1
CSC1=C(C#N)C(c2ccc(Cl)cc2)C2=C(CC(C)(C)CC2=O)N1 (configuration not stated)	.	-3.1*	.	.	.	.
Cc1cc(C(=O)OCn2nnc3ccccc3c2=O)c(C)n1-c1ccccc1	23	-3.7*	-8	23	8	-1
COc1ccc(OCC(=O)Nc2ccc(S(=O)(=O)N3CCOCC3)cc2)cc1	-11	0.52	-10	-4	10	-6
SMILES	Plk1 PBD FP	Pyk2 oligo antag	NFkB transloc inh	PLK1 inh	NFkB transloc pot	HUVEC tox IL1B
Clc1cccc(OCCn2cncn2)c1Cl	-1	0.66	-45	-10	45*	-46
CC(=O)c1sc(NC(=O)C(C)C)nc1C	-2	0.35	98*	-3	-98	-19
COC(=O)c1ccc(Cl)c(NC(=O)NC23CC4CC(CC(C4)C2)C3)c1	13	-3.6*	-32	-11	32	-13
c1ccc(Cc2nnc3sc(-c4cccnc4)nn23)cc1	-13	-0.43	-12	0	12	91*
N#C/C(=C/c1cc(Br)cs1)C(=O)NCC1CCCO1 (configuration not stated)	4	0.26	97*	-8	-97	88*
COc1ccc(N2CCN(C(=O)CSc3nnc4c(C)cc5c(C)cc(C)cc5n34)CC2)cc1	-20	-0.5	-4	-7	4	-36
O=C(NCc1ccccc1)c1cnsn1	3	0.21	-15	-11	15	89*
